Assay results as given in PubChem BioAssay AID2384 (Southern Research Specialized Biocontainment Screening …, 2010).
About 1,100 (48%) of roughly 2,300 compounds were called active. The set was probably picked from earlier hits. Some of the results follow. Potency and affinity values are given separately. Unmarked numbers belong to inactive results. How the calls were made is not given here.

test: inhibitors in S. typhi counter-screen strain, dose response, counter-screen for PhoP regulon inhibitor project, fluorescence, 4 h (AID 2384); settings: S. typhi GFP reporter counter-screen; series mostly up to 150 µM; inhibition: at the top concentration

| Compound | inhibition |
| --- | --- |
| O=C(O)c1cccc(NC2=Nc3cccc4cccc2c34)c1 | -13.8% |
| COc1ccc(Cn2nnnc2C(c2cc3ccc(OC)cc3[nH]c2=O)N2CCC(C)CC2)cc1 (stereo not drawn) | -31.1% |
| CCCCCNC(=O)c1cn(CC)c2cc(N3CCN(C)CC3)c(F)cc2c1=O | 31.1% |
| O=C(CCC(=O)Nc1nnc(C2CCCCC2)s1)NCC1CCCO1 (stereo not drawn) | 21.9% |
| COc1ccc(OC)c(S(=O)(=O)N2CCC(C(=O)NCc3ccccc3OC)CC2)c1 | 14.1% |
| COC(=O)C1=C(C(=O)OC)SC(=C2C(=S)C(C)(C)N(C(=O)C3CC3)c3ccccc32)S1 | 26.6% |
| COc1cc(/C=N/N(C)S(=O)(=O)c2ccc(C)cc2)cc([N+](=O)[O-])c1O | 15.3% |
| COc1cccc(/C=N/NC(=O)CNC(=O)COc2cccc(C)c2)c1O | 18% |
| Nc1ccc(C(O)(C(F)(F)F)C(F)(F)F)cc1 | 6.54% |
| Cc1nnc(SCc2cnc(-c3ccc(C(C)C)cc3)s2)n1C | 8.56% |
| COC(=O)c1ccc(Cn2c(O)c(N=NC(N)=S)c3ccccc32)o1 | 0.41% |
| CC1CCCCN1S(=O)(=O)c1ccc(S(=O)(=O)NCCc2ccncc2)cc1 (stereo not drawn) | -15.6% |
| NC(=O)c1ccsc1NC(=O)c1ccc2c(c1)CCCC2 | -10.9% |
| COc1ccc(/C=N/NC(=O)c2cccnc2)c(C(=O)O)c1OC | -21.9% |
| N#C/C(=C\c1ccc(O)c(O)c1)C(=O)c1ccc(O)c(O)c1 | 3.1% |
| COc1cc(/C=C(/C#N)C(=O)Nc2ccccc2)c(Br)cc1OCc1ccc(C(=O)O)cc1 | 1.17% |
| COc1ccc(OC)c(C(=O)c2ccc(C(=O)O)cc2)c1 | 21% |
| COc1ccc2nc(C)cc(Nc3ccc(N4CCOCC4)cc3)c2c1 | 11.6% |
| COc1ccc(/C=N/NC2=NCCCCC2)c(OC)c1 | 15.8% [at 9.38 µM] |
| CC(Oc1ccc(/C=N/NC(=O)Cc2cccc3ccccc23)cc1)C(=O)O (stereo not drawn) | -15.5% |
| COc1ccc(CNC(=O)C(c2cccs2)N(C(=O)c2csnn2)C2CC2)cc1 (stereo not drawn) | 4.17% |
| COC(=O)c1ccc(NC(=O)c2ccccc2N(C)S(=O)(=O)c2ccccc2)cc1 | -15.2% |
| Cc1ccc(N/N=C/c2ccncc2)cc1 | 5.95% |
| Cc1ccc(-c2ccccc2NC(=O)CS(=O)CC(=O)Nc2ccc(C)c(Cl)c2)o1 (stereo not drawn) | -36.7% |
| COc1ccc(-n2c3c(cc(C(=O)Nc4cccc(C)n4)c2=O)C(=O)CC(C)(C)C3)cc1 | 8.91% |
| CNc1nc(SC)n(C)c(=O)c1N=O | 28.2% |

| Compound | inhibition |
| --- | --- |
| O=C(CCCCCn1c(=S)[nH]c2ccc(N3CCOCC3)cc2c1=O)NC1CCN(Cc2ccccc2)CC1 | 4.3% |
| Cc1ccc(NC(=S)Nc2ccc(S(=O)(=O)Nc3ncccn3)cc2)cc1Cl | -48.7% |
| CCOC(=O)c1cc(-c2ccc(F)cc2)n(CCC(=O)NC2CCN(Cc3ccccc3)CC2)c1C | 16.4% |
| Cc1ccc(CCNC(=O)C2CCN(S(=O)(=O)N3CCCC3)CC2)cc1 | 5.6% |
| CC1CCN(c2nc3ccc(C(=O)NCCCN4CCCCC4)cc3s2)CC1 | -15.2% |
| Cc1c(C)n(C)c2ccc(C(=O)NCCCN3CCCC3)cc12 | 23.2% |
| O=C(c1ccc2c3c(cccc13)CC2)C1CCCN(Cc2ncc[nH]2)C1 (stereo not drawn) | 5.85% |
| COCC1CCCN(Cc2cn[nH]c2-c2cc3ccccc3o2)C1 (stereo not drawn) | -4.44% |
| O=c1cc(-c2ccc(Cl)cc2)[nH][nH]1 | -29.4% |
| COc1ccc2c(c1)c1nc(SCC(C)C)n(CCO)c(=O)c1n2C | -6.72% |
| O=C(CN(C(=O)CNS(=O)(=O)c1ccccc1)C1CCCC1)NCc1ccco1 | 10.6% |
| COc1ccc(C(=O)CSc2nnc(-c3cnccn3)n2Cc2ccco2)cc1 | -5.15% |
| CCn1c(CNC(=O)c2ccc(OC)cc2)nnc1SC | 13.5% |
| CN(C)S(=O)(=O)c1cccc(NC(=O)c2cnccn2)c1 | -8.09% |
| CC(=O)Nc1ccccc1-c1nc2ccc(C(=O)N3CCN(c4cc(C)ccc4C)CC3)cc2[nH]c1=O | -15.4% |
| Cn1cc(C(=O)N/N=C/C(Br)=C/c2ccccc2)ccc1=O | -0.23% |
| COc1cccc(/C=N/NC(=O)CSCC(=O)Nc2ccccc2)c1O | 35.8% |
| C/C(=N\NC(=O)c1c(Br)c(C)nn1C)c1ccc(NC(=O)c2ccoc2C)cc1 | -10.8% |
| COc1cccc(/C=N/NC(=O)CO/N=C(\C)c2cccs2)c1OC | 1.19% |
| COc1cccc(/C=N/NC(=O)C(=O)N2CCCC2)c1O | 36.2% |
| O=C(Nc1ccc2[nH]c(=S)sc2c1)Nc1ccccc1F | 38.3% |
| CC1=C([N+](=O)[O-])C(c2cccc(Br)c2)C2=C(N1)c1ccccc1C2=O (stereo not drawn) | 3.59% |
| Cn1nnnc1SCc1nnc(-c2ccccc2Br)o1 | 25.7% |
| Cc1c(C)c2ccc(OC(C)C(=O)N[C@@H](Cc3c[nH]c4ccccc34)C(=O)O)c(C)c2oc1=O (stereo partly drawn) | 9.71% |
| COc1ccc(-c2nnn(-c3ccc(Cl)cc3Cl)c2N)cc1 | 15.7% |
| CC(=O)Oc1ccc(C(=O)Nc2ccc3c(c2)C(=O)N(CCC(=O)O)C3=O)cc1 | 19.9% |

| Compound | inhibition |
| --- | --- |
| Cc1ccccc1-n1ncc2c([N+](=O)[O-])cc([N+](=O)[O-])cc21 | 22.4% |
| COc1cc(NS(=O)(=O)c2ccc(NC(=S)Nc3ccccc3)cc2)nc(OC)n1 | -64.8% |
| Cc1ccc(-n2[nH]c(C)c(C=NCc3ccncc3)c2=O)cc1 | -25.8% |
| Cc1[nH]n(-c2ccccc2)c(=O)c1C(c1cccc([N+](=O)[O-])c1O)c1c(C)[nH]n(-c2ccccc2)c1=O | 38.4% |
| COc1ccc(CCNC(=O)CSc2ccc(-c3ccncc3)nn2)cc1 | -28.5% |
| O=C(Nc1ccc2c(c1)OCCO2)C(=S)NCc1ccccc1 | -17.1% |
| O=C(CCN1CCC(c2ccccc2)C1)c1ccc2c(c1)OCCO2 (stereo not drawn) | 32.1% |
| Cc1ccc(N(C(=O)c2sc(C)nc2C)C(C(=O)NCc2ccco2)c2ccccc2)cc1 (stereo not drawn) | 20.7% |
| COc1ccc(C2=NN3C(=O)c4c(ccc(OC)c4OC)C3C2)cc1 (stereo not drawn) | 33.9% |
| O=[N+]([O-])c1cccnc1S(=O)(=O)c1ccccc1 | 5.22% |
| O=c1ccnc(Sc2ncccc2[N+](=O)[O-])[nH]1 | 38.7% |
| CC(=O)NS(=O)(=O)c1ccc(Nc2ccc([N+](=O)[O-])c3nonc23)cc1 | 2.51% |
| COc1ccc(CCN(C(=O)C(F)(F)F)C(C(=O)NC2CCCC2)c2cccs2)cc1 (stereo not drawn) | 3.89% |
| CCCCNC(=O)NS(=O)(=O)c1ccc(C(=O)OC)o1 | -10.3% |
| CC(C)OC(=O)c1cccc(C(=O)Oc2ccc(Br)cc2)n1 | -9.99% |
| Nc1ccc(S(=O)(=O)Nc2ccc(Cl)nn2)cc1 | -47% |
| CN1CCN(c2ccc(C(=O)c3cn(-c4ccc(F)c(Cl)c4)nn3)cc2)CC1 | 5.83% |
| CN1CCN(C2=Cc3cc(Cl)ccc3Sc3cc(F)ccc32)CC1 | 30% |
| CCc1nnc(NS(=O)(=O)c2ccc(N=Cc3c(C)[nH]n(-c4ccc(C)cc4)c3=O)cc2)s1 | 33% |
| COC(=O)C1=C(C)N(C2CCCC2)C(=O)C1(NC(C)=O)C(F)(F)F (stereo not drawn) | -13.7% |
| O=C(CN(Cc1ccco1)C(=O)CNS(=O)(=O)c1ccc(Cl)cc1)NCc1ccc(F)cc1 | -17.2% |
| CN(C)CCN1C(=O)C(O)=C(C(=O)c2cc3ccccc3o2)C1c1ccccn1 (stereo not drawn) | -12.4% |
| CC(=O)c1ccc(OC(=O)c2cc3ccccc3oc2=O)cc1 | 14.8% |
| O=C(O)c1ccc(S(=O)(=O)NC2CC2)cc1 | 16% |
| Cc1ccc(OCCCCn2c(CO)nc3ccccc32)cc1 | 22.4% |
| Cc1cccc(OCc2nnc(SCC(=O)N3CCCC3)n2C)c1 | 9.88% |

| Compound | inhibition |
| --- | --- |
| CCCCOc1ccc(-c2nnn(CC(=O)Nc3ncc(CC(=O)OCC)s3)n2)cc1 | -14% |
| Cc1ccc2nc(/C(C#N)=C\c3ccc(N4CCCCC4)c([N+](=O)[O-])c3)[nH]c2c1 | 17.9% [at 9.38 µM] |
| CCCCc1cc(=O)oc2cc(C)cc(OCC(=O)NCC3CCC(C(=O)O)CC3)c12 (stereo not drawn) | 20.5% |
| O=C1c2ccc3c4c(ccc(c24)C(=O)N1c1cccc(O)c1)C(=O)N(c1cccc(O)c1)C3=O | -25.5% |
| Cc1cccc(N2C(=O)CS/C2=N\NC(=O)c2ccc(Br)cc2)c1C | 33.8% |
| Cc1ccc(/C=C2\SC(=S)N(c3cccnc3)C2=O)o1 | -11.2% |
| Cc1c(C(=O)O)sc(=S)n1-c1ccc(Cl)cc1 | -14.3% |
| CC(=O)NCc1ccc(C(=O)CSc2nnc(-c3ccncc3)n2Cc2ccccc2)o1 | 5.35% |
| COc1ccc(S(=O)(=O)N[C@H](C(=O)N2CC[C@@]3(O)CCCC[C@H]3C2)c2ccccc2)cc1 | 8.21% |
| COc1ccc(OC)c(S(=O)(=O)N2CCC(C(=O)NCCc3ccc(OC)c(OC)c3)CC2)c1 | 11.8% |
| COc1ccc(OC)c(NC(=O)CCNS(=O)(=O)c2ccc3c(c2)c(=O)n(C)c(=O)n3C)c1 | -22.5% |
| O=C(CCCOc1ccc(Cl)cc1Cl)NNC(=O)C1CCC1 | -6% |
| Clc1ccc(OCc2nn3c(C4CCCCC4)nnc3s2)c(Cl)c1 | 3.08% |
| CC(C)OC(=O)Cn1c(=O)sc2ccccc21 | 12.4% |
| CC/C(=N\Nc1ccnc2cc(Cl)ccc12)c1ccc(O)cc1 | 37.8% |
| Cc1ccc(NC(=O)CS(=O)CC(=O)Nc2ccccc2-c2ccc(C)o2)cc1 (stereo not drawn) | -5.22% |
| Cc1ccc(NC(=O)Cc2ccc(F)cc2)cc1 | 1.72% |
| CC1CCN(CC(CS(=O)(=O)c2ccc([N+](=O)[O-])cc2)N2CCC(C)CC2)CC1 (stereo not drawn) | 5.45% |
| CC1CC(C)CN(S(=O)(=O)c2cccc3cccnc23)C1 (stereo not drawn) | 18.1% |
| C=CCN(c1ccccc1)S(=O)(=O)c1cccc2cccnc12 | 16.4% |
| Cc1cc(C(=O)OCC(=O)Nc2cccc(S(=O)(=O)N3CCOCC3)c2)c(C)o1 | 13.7% |
| Cc1nc(N=Nc2ccc(O)cc2)n[nH]1 | -1.9% |
| Cc1cccc(-n2ccnc2CN2CCN(C3CCCC3)C(CCO)C2)c1 (stereo not drawn) | 10.4% |
| O=C1c2[nH]nc(-c3ccccc3O)c2C(c2ccc(F)cc2)N1CC1CCCO1 (stereo not drawn) | 20% |
| COc1ccccc1-c1cc2nc(C)c(CCC(=O)NC(C)CCc3ccco3)c(C)n2n1 (stereo not drawn) | -15.5% |
